Assay results as given in the supplement of paper PMC10849652.
Of roughly 8,800 targets only a part is listed; those with a hit were picked by preference. About 0.5% of all pairs of compound and target were hits. Unmarked numbers belong to inactive results.

What was measured:
Experiment in all cases: log2 fold change, soluble protein after heating vs DMSO (PISA); higher = thermal stabilisation; K562 lysate, 10 uM; active = over 0.2 and 3.5 SD of the protein, either way, in both replicates (recomputed)
alvocidib = compound: CN1CC[C@H](c2c(O)cc(O)c3c(=O)cc(-c4ccccc4Cl)oc23)[C@H](O)C1 [alvocidib]
How it was run: (§1)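 Log-two fold change in thermal stability relative to solvent controls is reported from duplicates. For each sample, crude K562 extract from dounce-homogenised pellets in PBS pH 7.4 with 1 mM MgCl2, at 1 mg/mL protein, was treated with 10 μM compound for 30 min. Aliquots heated for 3 min across 48°C-58°C were pooled, brought to 0.5% NP-40 at 4°C and cleared at 21,000xg for 90 min. The supernatant was quantified by TMTpro 16plex LC-MS/MS with channel sums equalised.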

Tubastatin A = compound: CN1CCc2c(c3ccccc3n2Cc2ccc(C(=O)NO)cc2)C1 [Tubastatin A]
How it was run: as §1

[1] = compound: CNC(=O)C1=CC=CC=C1NC2=NC(=NC=C2Cl)NC3=C(C=C(C=C3)N4CCOCC4)OC
How it was run: as §1

defactinib = compound: CNC(=O)c1ccc(Nc2ncc(C(F)(F)F)c(NCc3nccnc3N(C)S(C)(=O)=O)n2)cc1 [defactinib]
How it was run: as §1

[2] = compound: CNc1nc(-c2ccc3c(N)n[nH]c3c2)cc(N2C[C@@H](C(=O)NC3CCCCC3)CC[C@H]2C)n1
How it was run: as §1

encorafenib = compound: COC(=O)N[C@@H](C)CNc1nccc(-c2cn(C(C)C)nc2-c2cc(Cl)cc(NS(C)(=O)=O)c2F)n1 [encorafenib]
How it was run: as §1

[3] = compound: COC(=O)[C@H](CCSC)NC(=O)C1=C(C=C(C=C1)NC[C@H](CS)N)C2=CC=CC=C2
How it was run: as §1

alisertib = compound: COc1cc(Nc2ncc3c(n2)-c2ccc(Cl)cc2C(c2c(F)cccc2OC)=NC3)ccc1C(=O)O [alisertib]
How it was run: as §1

[4] = compound: COc1cc2nc(-c3cc(F)ccc3O)nc(N[C@@H]3CNC[C@H]3C(C)(C)O)c2cc1OC
How it was run: as §1

gefitinib = compound: COc1cc2ncnc(Nc3ccc(F)c(Cl)c3)c2cc1OCCCN1CCOCC1 [gefitinib]
How it was run: as §1

Sequence of UniProt Q16659 (Q16659 whole entry, looked up): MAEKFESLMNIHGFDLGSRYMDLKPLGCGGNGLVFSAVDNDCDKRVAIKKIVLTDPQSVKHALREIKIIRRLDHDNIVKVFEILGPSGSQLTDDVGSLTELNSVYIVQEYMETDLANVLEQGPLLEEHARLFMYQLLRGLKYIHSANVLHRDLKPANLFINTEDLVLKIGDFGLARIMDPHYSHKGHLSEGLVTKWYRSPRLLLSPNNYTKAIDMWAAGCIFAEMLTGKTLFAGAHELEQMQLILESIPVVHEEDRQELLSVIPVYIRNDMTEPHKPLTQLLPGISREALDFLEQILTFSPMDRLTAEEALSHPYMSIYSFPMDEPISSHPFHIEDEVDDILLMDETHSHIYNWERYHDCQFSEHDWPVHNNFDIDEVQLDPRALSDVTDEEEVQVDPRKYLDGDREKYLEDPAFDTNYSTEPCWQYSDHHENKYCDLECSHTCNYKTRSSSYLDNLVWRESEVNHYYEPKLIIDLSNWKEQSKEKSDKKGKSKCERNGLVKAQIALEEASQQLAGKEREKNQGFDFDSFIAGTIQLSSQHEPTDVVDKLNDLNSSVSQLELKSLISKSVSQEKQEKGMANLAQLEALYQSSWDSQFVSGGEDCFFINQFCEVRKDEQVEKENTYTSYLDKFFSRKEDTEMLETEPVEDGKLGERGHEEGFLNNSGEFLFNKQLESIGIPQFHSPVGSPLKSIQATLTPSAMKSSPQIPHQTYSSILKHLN
Sequence of UniProt Q00987 (Q00987 whole entry, looked up): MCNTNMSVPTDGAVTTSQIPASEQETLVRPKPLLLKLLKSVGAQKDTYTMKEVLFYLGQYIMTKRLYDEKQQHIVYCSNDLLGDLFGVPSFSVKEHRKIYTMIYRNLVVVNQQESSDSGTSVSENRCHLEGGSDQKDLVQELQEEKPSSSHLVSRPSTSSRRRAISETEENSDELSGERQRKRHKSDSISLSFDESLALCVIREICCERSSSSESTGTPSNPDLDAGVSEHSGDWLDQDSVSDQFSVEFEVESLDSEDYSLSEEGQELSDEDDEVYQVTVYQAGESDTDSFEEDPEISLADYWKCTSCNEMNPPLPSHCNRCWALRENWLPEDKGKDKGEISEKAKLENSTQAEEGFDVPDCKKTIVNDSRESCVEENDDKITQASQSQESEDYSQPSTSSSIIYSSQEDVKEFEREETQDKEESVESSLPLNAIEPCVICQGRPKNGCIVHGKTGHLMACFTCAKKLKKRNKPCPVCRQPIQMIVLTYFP
Sequence of UniProt P52732 (P52732 whole entry, looked up): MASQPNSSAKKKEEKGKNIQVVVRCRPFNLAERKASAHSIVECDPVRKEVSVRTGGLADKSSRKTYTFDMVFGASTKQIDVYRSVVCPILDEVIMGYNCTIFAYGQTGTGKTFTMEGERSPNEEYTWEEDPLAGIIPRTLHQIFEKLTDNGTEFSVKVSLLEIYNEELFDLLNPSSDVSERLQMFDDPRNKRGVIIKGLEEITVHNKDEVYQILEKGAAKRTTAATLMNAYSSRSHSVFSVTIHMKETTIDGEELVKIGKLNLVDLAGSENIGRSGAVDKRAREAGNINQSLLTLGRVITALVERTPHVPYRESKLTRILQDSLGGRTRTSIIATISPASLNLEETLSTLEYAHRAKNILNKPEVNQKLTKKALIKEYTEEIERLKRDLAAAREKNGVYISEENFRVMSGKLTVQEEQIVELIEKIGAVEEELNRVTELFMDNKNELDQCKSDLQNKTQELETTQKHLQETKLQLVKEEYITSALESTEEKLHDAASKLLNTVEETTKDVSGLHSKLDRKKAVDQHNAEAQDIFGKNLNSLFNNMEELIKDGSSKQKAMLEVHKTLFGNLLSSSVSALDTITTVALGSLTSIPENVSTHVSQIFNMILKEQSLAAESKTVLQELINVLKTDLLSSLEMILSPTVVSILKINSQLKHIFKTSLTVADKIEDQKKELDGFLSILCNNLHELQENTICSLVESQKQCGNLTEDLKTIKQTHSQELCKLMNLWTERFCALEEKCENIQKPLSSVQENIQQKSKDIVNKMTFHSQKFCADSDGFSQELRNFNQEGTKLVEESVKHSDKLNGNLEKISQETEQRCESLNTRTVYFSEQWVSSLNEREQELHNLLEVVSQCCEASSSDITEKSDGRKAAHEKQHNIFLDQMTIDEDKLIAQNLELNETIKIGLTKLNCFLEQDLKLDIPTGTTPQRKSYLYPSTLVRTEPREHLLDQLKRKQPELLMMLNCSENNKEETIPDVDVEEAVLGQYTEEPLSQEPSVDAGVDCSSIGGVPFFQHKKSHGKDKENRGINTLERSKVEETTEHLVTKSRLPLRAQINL
Sequence of UniProt O14782 (O14782 whole entry, looked up): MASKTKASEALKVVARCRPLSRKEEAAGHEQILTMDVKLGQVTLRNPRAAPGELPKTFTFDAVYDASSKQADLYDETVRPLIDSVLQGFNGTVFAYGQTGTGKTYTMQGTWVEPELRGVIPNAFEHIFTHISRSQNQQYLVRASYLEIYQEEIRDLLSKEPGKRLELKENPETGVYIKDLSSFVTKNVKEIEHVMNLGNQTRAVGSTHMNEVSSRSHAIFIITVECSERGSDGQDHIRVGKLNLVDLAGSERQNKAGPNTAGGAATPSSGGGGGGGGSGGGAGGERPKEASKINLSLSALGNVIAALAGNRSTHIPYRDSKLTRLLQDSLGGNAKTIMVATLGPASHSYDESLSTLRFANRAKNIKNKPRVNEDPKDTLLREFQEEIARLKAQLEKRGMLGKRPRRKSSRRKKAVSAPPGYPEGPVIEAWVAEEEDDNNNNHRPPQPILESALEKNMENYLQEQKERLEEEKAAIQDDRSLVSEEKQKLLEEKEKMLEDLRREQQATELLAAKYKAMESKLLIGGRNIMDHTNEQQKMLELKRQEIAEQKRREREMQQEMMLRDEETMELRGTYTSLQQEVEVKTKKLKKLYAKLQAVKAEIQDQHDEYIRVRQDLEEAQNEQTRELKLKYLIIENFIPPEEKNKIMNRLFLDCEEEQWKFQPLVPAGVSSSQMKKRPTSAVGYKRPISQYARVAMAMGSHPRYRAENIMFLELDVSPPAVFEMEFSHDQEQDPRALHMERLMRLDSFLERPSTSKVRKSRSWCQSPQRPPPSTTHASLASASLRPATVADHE
Sequence of UniProt O14880 (O14880 whole entry, looked up): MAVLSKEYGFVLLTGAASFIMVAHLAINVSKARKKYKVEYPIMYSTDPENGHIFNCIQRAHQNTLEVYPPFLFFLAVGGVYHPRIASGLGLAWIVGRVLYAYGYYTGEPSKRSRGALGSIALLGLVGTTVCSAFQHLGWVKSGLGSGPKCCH
Sequence of UniProt Q8IWC1 (Q8IWC1 whole entry, looked up): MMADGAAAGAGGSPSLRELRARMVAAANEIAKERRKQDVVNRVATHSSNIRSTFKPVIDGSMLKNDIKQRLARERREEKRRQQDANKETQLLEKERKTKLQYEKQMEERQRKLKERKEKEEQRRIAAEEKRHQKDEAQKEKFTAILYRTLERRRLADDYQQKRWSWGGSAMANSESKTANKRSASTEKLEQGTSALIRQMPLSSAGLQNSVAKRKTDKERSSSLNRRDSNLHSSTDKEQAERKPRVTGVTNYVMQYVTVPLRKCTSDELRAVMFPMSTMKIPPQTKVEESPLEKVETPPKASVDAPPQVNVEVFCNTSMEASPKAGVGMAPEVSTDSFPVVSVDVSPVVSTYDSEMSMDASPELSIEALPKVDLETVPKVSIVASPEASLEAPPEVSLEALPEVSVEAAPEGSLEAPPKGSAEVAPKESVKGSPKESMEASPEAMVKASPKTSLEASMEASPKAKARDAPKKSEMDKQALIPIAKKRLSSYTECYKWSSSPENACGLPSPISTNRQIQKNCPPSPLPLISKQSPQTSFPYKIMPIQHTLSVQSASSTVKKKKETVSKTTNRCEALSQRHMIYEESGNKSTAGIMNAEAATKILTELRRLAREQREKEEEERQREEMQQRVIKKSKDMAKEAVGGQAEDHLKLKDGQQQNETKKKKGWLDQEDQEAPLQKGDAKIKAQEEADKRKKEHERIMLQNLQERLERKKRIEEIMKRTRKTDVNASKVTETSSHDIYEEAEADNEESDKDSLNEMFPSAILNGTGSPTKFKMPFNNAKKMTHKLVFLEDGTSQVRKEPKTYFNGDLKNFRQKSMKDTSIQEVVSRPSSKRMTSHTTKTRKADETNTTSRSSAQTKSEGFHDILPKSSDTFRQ
Sequence of UniProt P28838 (P28838 whole entry, looked up): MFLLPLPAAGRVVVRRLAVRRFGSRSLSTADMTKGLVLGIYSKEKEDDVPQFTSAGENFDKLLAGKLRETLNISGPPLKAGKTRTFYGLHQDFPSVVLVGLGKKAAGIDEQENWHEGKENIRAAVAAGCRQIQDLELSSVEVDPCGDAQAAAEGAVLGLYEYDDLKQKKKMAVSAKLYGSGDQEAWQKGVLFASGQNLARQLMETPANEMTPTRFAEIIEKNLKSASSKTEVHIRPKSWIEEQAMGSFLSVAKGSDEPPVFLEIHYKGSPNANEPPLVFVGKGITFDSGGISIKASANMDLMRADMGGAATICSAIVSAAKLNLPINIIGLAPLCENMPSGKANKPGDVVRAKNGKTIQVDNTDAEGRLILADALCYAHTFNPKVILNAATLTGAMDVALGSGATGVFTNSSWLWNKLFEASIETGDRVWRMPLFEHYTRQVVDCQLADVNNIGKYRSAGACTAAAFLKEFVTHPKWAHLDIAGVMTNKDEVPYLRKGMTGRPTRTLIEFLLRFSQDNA
Sequence of UniProt Q9UBB5 (Q9UBB5 whole entry, looked up): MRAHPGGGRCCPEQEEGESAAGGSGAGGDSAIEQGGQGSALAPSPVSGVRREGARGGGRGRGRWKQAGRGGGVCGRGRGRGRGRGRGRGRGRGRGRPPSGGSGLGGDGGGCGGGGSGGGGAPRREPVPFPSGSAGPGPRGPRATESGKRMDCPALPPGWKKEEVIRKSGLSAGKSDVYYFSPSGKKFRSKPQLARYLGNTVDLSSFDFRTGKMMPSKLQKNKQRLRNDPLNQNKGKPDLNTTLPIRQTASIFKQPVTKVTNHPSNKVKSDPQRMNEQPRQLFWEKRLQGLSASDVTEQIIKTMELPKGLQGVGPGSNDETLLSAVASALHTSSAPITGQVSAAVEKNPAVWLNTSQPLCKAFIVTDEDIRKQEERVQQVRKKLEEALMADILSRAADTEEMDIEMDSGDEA

| Target | log2 fold change (alvocidib) | log2 fold change (Tubastatin A) | log2 fold change [1] | log2 fold change (defactinib) | log2 fold change [2] | log2 fold change (encorafenib) | log2 fold change [3] | log2 fold change (alisertib) | log2 fold change [4] | log2 fold change (gefitinib) |
| --- | --- | --- | --- | --- | --- | --- | --- | --- | --- | --- |
| MDM2 isoform 11 (UniProt Q00987) | -0.127 | 0.15 | 0.041 | 0.158 | – | – | – | – | – | – |
| MBD2 (UniProt Q9UBB5) | 0.026 | -0.06 | 0.001 | 0.022 | 0.083 | 0.013 | -0.061 | 0.031 | 0.024 | -0.016 |
| MAP4K5 (UniProt Q9Y4K4) | 0.045 | -0.021 | 0.068 | 0.125 | -0.006 | 0.009 | -0.191 | -0.027 | 0.189 | 0.086 |
| KIF11 (UniProt P52732) | 0.008 | -0.107 | 0.035 | -0.007 | -0.022 | 0.034 | 0.032 | -0.013 | -0.003 | 0.016 |
| MRPL28 (UniProt Q13084) | 0.261 | -0.074 | -0.11 | 0.039 | 0.001 | 0.026 | -0.026 | 0.045 | -0.02 | 0.072 |
| LAP3 (UniProt P28838) | -0.249 | 0.082 | 0.069 | -0.063 | 0.191 | 0.006 | 0.004 | -0.02 | 0.038 | -0.004 |
| MAPK6 (UniProt Q16659) | 0.133 | -0.086 | 0.115 | 0.049 | -0.023 | -0.037 | -0.092 | -0.001 | 0.072 | 0.113 |
| MPP1 (UniProt Q00013) | -0.01 | -0.01 | -0.007 | -0.002 | 0.01 | -0.015 | 0.011 | -0.008 | -0.007 | 0 |
| MAP7D3 (UniProt Q8IWC1) | -0.063 | 0.015 | 0.037 | -0.379 (active) | -0.011 | 0.223 | 0.013 | 0.01 | -0.02 | 0.017 |
| MGST3 (UniProt O14880) | 0.071 | 0.043 | 0.054 | 0 | 0.029 | -0.04 | 0.052 | 0.026 | -0.005 | -0.038 |
| LARS2 (UniProt Q15031) | 0.021 | -0.06 | -0.047 | 0.013 | -0.088 | 0.038 | -0.115 | 0.051 | 0.007 | 0.012 |
| KIF3C (UniProt O14782) | 0.033 | -0.018 | -0.01 | 0.157 | 0.058 | 0.101 | 0.024 | 0.247 | 0.07 | -0.029 |
| LARS (UniProt Q9P2J5) | 0.051 | -0.153 | 0.006 | 0.023 | -0.054 | 0.001 | 0.097 | 0.01 | -0.013 | -0.007 |
| MORC3 (UniProt Q14149) | -0.015 | -0.098 | 0.017 | 0.018 | -0.028 | 0.007 | 0.038 | -0.003 | 0.021 | -0.01 |
